Bioassay records (PubChem BioAssay)
Gal4-VP16 FLuc: inhibits Gal4-VP16 luciferase reporter, ROR gamma counter-screen; Drosophila S2 Gal4-VP16 UAS-luciferase, luminescence, 20 h; AID 2546; 3.5% of 310,000 active; Potency, µM (highest dose often 53.6 µM), hits mostly inhibitors;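 note: Gal4-VP16 expression switched on by copper sulfate through the metallothionein promoter; nearly all actives have a fitted effect of over 50% in size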
IL1B secr inh: inflammasome signaling inhibition, IL-1 beta readout. THP-1 LPS/ATP IL-1B secretion, AlphaLISA, 16 h; stronger effect = lower value. activity change, % at 57.5 µM. 4.7% of 360,000 active; in the data active = activity change below about -50%; inconclusive = mostly about -30% to -49%
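Secreted IL-1B measured by AlphaLISA bead assay after 16 h compound exposure of THP-1 cells; compounds (final up to 57.5 uM) added 1 h before LPS (250 ng/mL) and ATP (1.25 mM) stimulation; lower signal means less secretion.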
DT40 TDP1 CPT: growth inhibition of DT40 Tdp1-/-;hTDP1 cells with camptothecin (screen for TDP1 inhibitors) | chicken DT40 Tdp1-/-;hTDP1 cells + 20 nM CPT, ATP luminescence, 48 h | Potency, µM (series often up to 46.2 µM), usual class: inhibitors | 12% of 420,000 active; note: nearly all actives have a fitted effect of over 55% in size
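Cell growth measured by CellTiter-Glo luminescence after a minimum 48 h, 37 C compound exposure with 20 nM CPT in Tdp1-knockout DT40 cells stably expressing hTDP1, seeded 400/well; qHTS titration format.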
ELG1 DNA repair: inhibitors of ELG1-dependent DNA repair in HEK293T cells. HEK293T ELG1-luciferase reporter, luminescence, 16 h; DNA damage induced by 5-fluorouridine. Potency, µM (series often up to 46.1 µM), most hits filed as inhibitors. 2.3% of 330,000 active. AID 504467; note: nearly all actives have a fitted effect of over 55% in size
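Cells (2,000 per well) received 5-fluorouridine plus test compound or DMSO and were incubated 16 hr at 37 °C, 5% CO2. Luciferase activity was read by luminescence 30 min after ONE-Glo addition; signal suppression marked inhibition of damage-induced ELG1 function.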
TDP1 cell noCPT: qHTS for Inhibitors of human tyrosyl-DNA phosphodiesterase 1 (TDP1): qHTS in cells in absence of CPT. DT40 Tdp1-/- hTDP1 cells, no CPT, ATP luminescence, 48 h. Potency, µM (titrated, usually from 46.2 µM), most hits filed as inhibitors. 15% of 420,000 active. AID 686978, 2013; note: nearly all actives have a fitted effect of over 55% in size
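Growth kinetics read by CellTiter-Glo luminescence after ≥48 hr at 37 °C. Cells: DT40 Tdp1-/- stably carrying human TDP1, 400 per well, compound exposure in the absence of CPT (DMSO vehicle).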
RORg inh: ROR gamma (mouse) transcription inhibition. AID 2551. Potency, µM (top dose mostly 53.6 µM), hits mostly inhibitors. 5.4% of 310,000 active. P51450. Drosophila S2 Gal4-RORgamma UAS-luciferase reporter, 20 h; note: nearly all actives have a fitted effect of over 60% in size
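Stably transfected Drosophila Schneider cells are the test system, with ROR gamma fused to Gal4 and luciferase under UAS control; luminescence is read after 20 hr of 700 uM copper sulfate induction at ambient temperature.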
ELG1 FLuc counter: luciferase inhibition in cell-free luciferin readout for ELG1 hits; shares compounds with ELG1 DNA repair; cell-free firefly luciferase luminescence counter-screen, ViewLux; Potency, µM (top dose mostly 46.1 µM), actives largely listed as inhibitors; 3% of 350 active
ELG1-Luc inh: confirmation of human ELG1-dependent DNA repair inhibitors; 68% of 670 active; Potency, µM (highest dose often 46.1 µM), hits mostly inhibitors; HEK293T ELG1-luciferase levels, luminescence; cells co-treated with 5-fluorouridine; shares compounds with ELG1 DNA repair; note: nearly all actives have a fitted effect of over 55% in size
ELG1-Luc MMS: confirmation of human ELG1 repair inhibitors, MMS stimulated; shares compounds with ELG1 DNA repair; HEK293T luciferase-tagged ELG1 level, MMS stimulated; 53% of 670 active; Potency, µM (series often up to 46.1 µM), actives largely listed as inhibitors; note: nearly all actives have a fitted effect of over 60% in size
ELG1 5-FU: confirmation of ELG1 repair inhibitors: viability with 5FU; shares compounds with ELG1 DNA repair; cell viability with 5-FU, ELG1-dependent repair; Potency, µM (series often up to 46.1 µM), hits mostly cytotoxic; 670 tested, under 10 active; AID 624250;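 note: ELG1-luc HEK293T cells cotreated with 5-fluorouridine at 10 µM final; viability measured 16 h after compound addition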
ELG1 MMS viab: confirmation of ELG1 repair inhibitors: viability with MMS; shares compounds with ELG1 DNA repair; Cell viability with MMS, ELG1-dependent DNA repair; Potency, µM (titrated, usually from 46.1 µM), actives largely listed as cytotoxic; 33% of 670 active; AID 624251;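 note: ELG1-luc HEK293T cells co-treated with 10 µM MMS; viability read 16 h after compound addition; nearly all actives have a fitted effect of over 60% in size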
ELG1 unstim viab: unstimulated viability counter-screen for ELG1 repair hits | shares compounds with ELG1 DNA repair | cell viability counter-screen, unstimulated, luminescence | Potency, µM (series often up to 45.9 µM), hits mostly cytotoxic | 8% of 900 active | AID 624252;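 note: compound exposure lasted 16 hours before reading; nearly all actives have a fitted effect of over 55% in size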
FLuc enzyme: firefly luciferase inhibition counter-screen. 10% of 350 active. Potency, µM (top dose mostly 57.5 µM), hits mostly inhibitors. shares compounds with ELG1 DNA repair. purified firefly luciferase, luminescence counter-screen. AID 624253
A number is an active result; 0 = inactive; ? = inconclusive; - = not tested or not shown; [ ] = another dose, or the depositor's remark. The list is not random: actives were taken first. Their share in the collection is about 21%. Unless noted, calls come from the whole dose curve; as a rule, active = well fitted curve in the direction sought with a large enough effect; inconclusive = small, poorly fitted or top-dose-only effect, or another doubt; inactive = no such curve, though single readings can be large; an effect the other way counts as inactive or inconclusive.

SMILES	Gal4-VP16 FLuc	IL1B secr inh	DT40 TDP1 CPT	ELG1 DNA repair	TDP1 cell noCPT	RORg inh	ELG1 FLuc counter	ELG1-Luc inh	ELG1-Luc MMS	ELG1 5-FU	ELG1 MMS viab	ELG1 unstim viab	FLuc enzyme
COc1ccc2c(c1)OC[C@H]1[C@H]2N2C(=O)CN(Cc3ccc(F)cc3)C(=O)[C@@]2(C)[C@H]1c1ccccc1	-	0	?	0	?	-	-	-	-	-	-	-	-
COc1cc(OC)c(OC)cc1/C=N/NC(=O)c1ccc(=O)n(C)c1	0	0	0	0	0	0	-	-	-	-	-	-	-
CCc1c(C)nc2ccc(Br)cc2c1SCCC#N	0	-182.9	?	4.11µM	?	0	-	7.05µM	15.8µM	0	?	0	-
COc1ccc(C(NC(=O)C2CCN(CCCOc3ccccc3)CC2)c2ccccn2)cc1 (configuration not stated)	-	0	0	-	0	-	-	-	-	-	-	-	-
O=C1c2cc(F)ccc2-n2c1nc1ccccc1c2=O	0	0	0.206µM	0.184µM	0.366µM	0	0	19.9µM	1.12µM	0	1.77µM	?	0
Cc1ccc(C(C(=O)NCc2ccccc2)N(Cc2cccs2)C(=O)c2ccc3c(c2)OCCO3)cc1 (configuration not stated)	0	0	9.2µM	2.91µM	3.66µM	0	0	7.92µM	7.92µM	0	?	?	0
CC(C)CCn1nc(C(=O)OCC(=O)NC(C)c2ccccc2)c2ccccc2c1=O (configuration not stated)	-	0	0	-	0	-	-	-	-	-	-	-	-
O=S1(=O)[C@H]2C[C@H](CO)O[C@@]2(CO)CN1Cc1ccc(-c2cccc(Cl)c2)cc1	-	0	20.6µM	2.31µM	?	-	-	2.5µM	0	?	?	?	-
CCOc1ccc(C(=O)Nc2cc3c(cc2N2CCCC2)n(CC)c(=O)n3CC)cc1OCC	0	0	?	?	?	0	0	15.8µM	?	0	?	?	0
O=C(Cc1ccc([N+](=O)[O-])cc1)NCC1CCCO1 (configuration not stated)	0	0	0	0	0	0	-	-	-	-	-	-	-
CCCn1c(N2CCN(CC(=O)c3c(C)n(C)c4ccccc34)CC2)nc2c1c(=O)[nH]c(=O)n2C	0	-68.9	?	7.31µM	18.4µM	0	0	3.15µM	?	?	0	0	0
Cc1c(Cl)cccc1-n1nc(C)c2c(C(=O)NCc3ccccc3)cc(C3CC3)nc21	-	-	0	-	0	-	-	-	-	-	-	-	-
CC(=O)c1cn(CC(=O)Nc2ccc(C)c(C)c2)c2ccccc12	0	0	0	2.06µM	?	?	-	0	?	0	?	0	-
COc1ccc(C(=O)NCCCN2CCCC2=O)cc1	0	0	0	?	0	0	-	-	-	-	-	-	-
CC1=C(C(=O)N2CCCCCC2)CC(CC(=O)NC2CCCC2)C(=O)N1Cc1ccc(F)cc1 (configuration not stated)	-	0	0	-	?	-	-	-	-	-	-	-	-
C[C@@H]1CN([C@@H](C)CO)S(=O)(=O)c2ccc(Br)cc2O[C@H]1CN(C)C(=O)Cc1cccnc1	-	0	0	-	0	-	-	-	-	-	-	-	-
O=C1Nc2ccccc2C1=Nc1ccc(F)cc1	0	0	0	0	0	0	-	-	-	-	-	-	-
CCC(C)[C@H](NC(=O)NCc1ccc(F)cc1)C(=O)O (some centres not stated)	0	0	0	?	0	0	-	-	-	-	-	-	-
COc1ccc(C(CC(=O)Nc2ccc(C)cn2)N2Cc3ccccc3C2=O)cc1OC (configuration not stated)	-	-	0	-	?	-	-	-	-	-	-	-	-
CCOc1ccc(-c2[nH]ncc2-c2ccc(OC)c(OC)c2)c(O)c1	?	0	3.66µM	2.31µM	3.66µM	?	-	12.5µM	?	0	?	?	-
COC(=O)CCC(=O)Nc1ccc(Cl)c(Cl)c1	0	0	0	0	0	0	-	-	-	-	-	-	-
O=C(OCC(=O)N(Cc1ccccc1)Cc1ccccc1)c1cccc(O)c1	-	0	?	0	?	-	-	-	-	-	-	-	-
CC1CCc2nc(NC(=O)c3ccc(S(=O)(=O)N4CCCc5ccccc54)cc3)sc2C1 (configuration not stated)	0	0	?	2.91µM	0	6.31µM	-	?	2.5µM	0	2.81µM	?	-
COc1cc2c(cc1OC)C1C(=O)c3c(O)cc4c(c3OC1CO2)C=CC(C)(C)O4 (configuration not stated)	0.891µM	-	0.651µM	-	0.411µM	6.31µM	0	?	0.397µM	0	0.397µM	?	0
COc1cc(-c2cc(C(=O)Nc3ccc(S(=O)(=O)NCc4ccco4)cc3)c3ccccc3n2)cc(OC)c1OC	0	0	4.61µM	2.59µM	2.91µM	0	-	1.99µM	3.97µM	?	0	0	-
COc1cc(/C=C(\C#N)C(=O)Nc2cccc(C(=O)O)c2)ccc1OCc1ccc(F)cc1	0	0	0	?	0	0	-	-	-	-	-	0	-
Cc1cc(/C=N/NC(=O)C(=O)N2CCCC2)c(C)n1-c1cccc(Br)c1	0	0	?	0	?	0	-	-	-	-	-	-	-
Cc1ccccc1NC(=O)CSc1nnc2ccc(-c3ccncc3)nn12	-	0	?	0	0	-	-	-	-	-	-	-	-
NC(=O)c1ccc(NC(=O)c2ccc(COc3ccc(F)cc3)o2)cc1	-	0	0	0	0	-	-	-	-	-	-	-	-
